Measured values: PubChem BioAssay (NCATS)
Results filed as inconclusive are left out. Calls of active or inactive are those of the source. Calls follow the shape of the dose curve; as a rule, active = well fitted inhibition curve with a large enough effect; inconclusive = small, poorly fitted or top-dose-only effect; inactive = flat fitted curve, though single readings scatter.

These compounds were tested on CP238 (assay: qHTS profiling for inhibitors of Plasmodium falciparum proliferation (AID 504749; also: nearly all actives have a fitted effect of over 60% in size;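 as to activity, negative = inhibition: 0% = DMSO vehicle and full inhibition = artemisinin control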)). Details: P. falciparum in erythrocytes, SYBR Green DNA, 72 h; series mostly up to 28.7 µM; activity, negative = inhibition: at the top concentration.
Procedure, shortened: (§1)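 Readout was DNA-dye fluorescence from lysed cultures, ex 485/em 535 nm. Parasitized red cells had grown 72 h with compound; data scaled between 0.29 uM artemisinin and DMSO wells and corrected using vehicle-only plates.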
Potency is read from the fitted curve at half-maximal effect.

Structure (SMILES) | activity, negative = inhibition | Potency
C[C@H](N)Cc1ccccc1 | 9.37% (inactive) | –
C[C@]12C=CC(=O)C=C1CC[C@@H]1C2CC[C@]2(C)OC(=O)CCC12 (stereo partly specified) | 3.85% (inactive) | –
OCC(O)[C@H]1O[C@@H]2O[C@H](C(Cl)(Cl)Cl)O[C@@H]2[C@H]1O (stereo partly specified) | 3.8% (inactive) | –
CC1(C)[C@@H](C=C(Cl)Cl)[C@@H]1C(=O)OCc1c(F)c(F)cc(F)c1F | 3.82% (inactive) | –
CC1(C)S[C@@H]2[C@H](N)C(=O)N2C1C(=O)O (stereo partly specified) | 2.14% [at 12.8 µM] (inactive) | –
C=C1Nc2ccccc2C(=O)N1c1ccccc1C | 4.03% (inactive) | –
CC1OC(O[C@H]2C[C@@H](O)[C@]3(CO)[C@@H]4C(CC[C@]3(O)C2)[C@@]2(O)CC[C@H](C3=CC(=O)OC3)[C@@]2(C)C[C@H]4O)C(O)C(O)C1O (stereo partly specified) | -4.61% (inactive) | –
O=[N+]([O-])OC1CO[C@H]2C(O[N+](=O)[O-])COC12 (stereo partly specified) | 4.49% (inactive) | –
CCOC(=O)/C=C(C)/C=C/CC(C)CCCC(C)C (stereo unspecified) | 4.27% (inactive) | –
[S]=[Sb][S][Sb]=[S] | 3.61% (inactive) | –
CN1C2CCC1C(C(=O)O)C(OC(=O)c1ccccc1)C2 (stereo unspecified) | 8.64% (inactive) | –
C[C@@H]1CC[C@H]2[C@@H](C)C(=O)O[C@@H]3OC4(C)CC[C@@H]1C32OO4 (stereo partly specified) | – | 10 nM (active)
Cc1ccc2c(c1)[C@@H]1CN(C)CC[C@H]1N2 | -1.46% (inactive) | –
Nc1nc(O)c(-c2ccccc2)o1 | -0.803% (inactive) | –
C=CC[N+]1(C)CCC23c4c5ccc(O)c4O[C@H]2C(=O)CC[C@@]3(O)C1C5 (stereo partly specified) | 10% (inactive) | –
OC[C@@H](O)[C@H]1O[C@@H]2OC(C(Cl)(Cl)Cl)O[C@H]2[C@H]1O (stereo partly specified) | 3.42% (inactive) | –
CCCCCCC(=O)O[C@H]1CC[C@H]2[C@@H]3CCC4CC(=O)C=C(C)[C@]4(C)[C@H]3CC[C@]12C (stereo partly specified) | 14.6% (inactive) | –
Cc1cc(C)cc(C(=O)OC2CC3CCC(C2)N3C)c1 (stereo unspecified) | -6.93% (inactive) | –
CCCN1CCCC2Cc3nc(N)ncc3CC21 (stereo unspecified) | 3.89% (inactive) | –
COc1ccc2c3c1O[C@H]1[C@@H](O)C=C[C@H]4C(C2)NCCC341 (stereo partly specified) | 0.52% (inactive) | –
CCCCCC(O)C1C(=O)OC(C)C(O)\C=C/C=C\C=C/C=C\C=C(\C)C(O)C(O)C(O)CC(O)CC(O)CC(O)CC(O)CC1O (stereo unspecified) | 3.75% (inactive) | –
CCCCCc1cc(O)c2c(c1)OC(C)(C)C1CC=C(C)CC21 (stereo unspecified) | – | 3160 nM (active)

The compounds below were run on CP247 in the same assay as above. Details: P. falciparum in erythrocytes, SYBR Green DNA, 72 h; series mostly up to 28.7 µM; activity, negative = inhibition: at the top concentration.
Procedure, shortened: as §1

Structure (SMILES) | activity, negative = inhibition | Potency
C[C@H](N)Cc1ccccc1 | -2.1% (inactive) | –
C[C@]12C=CC(=O)C=C1CC[C@@H]1C2CC[C@]2(C)OC(=O)CCC12 (stereo partly specified) | 8.09% (inactive) | –
OCC(O)[C@H]1O[C@@H]2O[C@H](C(Cl)(Cl)Cl)O[C@@H]2[C@H]1O (stereo partly specified) | 8.93% (inactive) | –
CC1(C)[C@@H](C=C(Cl)Cl)[C@@H]1C(=O)OCc1c(F)c(F)cc(F)c1F | 7.3% (inactive) | –
CC1(C)S[C@@H]2[C@H](N)C(=O)N2C1C(=O)O (stereo partly specified) | 5.16% [at 12.8 µM] (inactive) | –
C=C1Nc2ccccc2C(=O)N1c1ccccc1C | 4.84% (inactive) | –
CC1OC(O[C@H]2C[C@@H](O)[C@]3(CO)[C@@H]4C(CC[C@]3(O)C2)[C@@]2(O)CC[C@H](C3=CC(=O)OC3)[C@@]2(C)C[C@H]4O)C(O)C(O)C1O (stereo partly specified) | 6.43% (inactive) | –
O=[N+]([O-])OC1CO[C@H]2C(O[N+](=O)[O-])COC12 (stereo partly specified) | 7.78% (inactive) | –
CCOC(=O)/C=C(C)/C=C/CC(C)CCCC(C)C (stereo unspecified) | 3.9% (inactive) | –
[S]=[Sb][S][Sb]=[S] | -16% (inactive) | –
CN1C2CCC1C(C(=O)O)C(OC(=O)c1ccccc1)C2 (stereo unspecified) | 4.64% (inactive) | –
C[C@@H]1CC[C@H]2[C@@H](C)C(=O)O[C@@H]3OC4(C)CC[C@@H]1C32OO4 (stereo partly specified) | – | 10 nM (active)
Cc1ccc2c(c1)[C@@H]1CN(C)CC[C@H]1N2 | 0.942% (inactive) | –
Nc1nc(O)c(-c2ccccc2)o1 | 2.1% (inactive) | –
C=CC[N+]1(C)CCC23c4c5ccc(O)c4O[C@H]2C(=O)CC[C@@]3(O)C1C5 (stereo partly specified) | 12% (inactive) | –
OC[C@@H](O)[C@H]1O[C@@H]2OC(C(Cl)(Cl)Cl)O[C@H]2[C@H]1O (stereo partly specified) | 1.4% (inactive) | –
CCCCCCC(=O)O[C@H]1CC[C@H]2[C@@H]3CCC4CC(=O)C=C(C)[C@]4(C)[C@H]3CC[C@]12C (stereo partly specified) | -10.4% (inactive) | –
Cc1cc(C)cc(C(=O)OC2CC3CCC(C2)N3C)c1 (stereo unspecified) | -0.536% (inactive) | –
CCCN1CCCC2Cc3nc(N)ncc3CC21 (stereo unspecified) | 6.26% (inactive) | –
COc1ccc2c3c1O[C@H]1[C@@H](O)C=C[C@H]4C(C2)NCCC341 (stereo partly specified) | 5.64% (inactive) | –
CCCCCC(O)C1C(=O)OC(C)C(O)\C=C/C=C\C=C/C=C\C=C(\C)C(O)C(O)C(O)CC(O)CC(O)CC(O)CC(O)CC1O (stereo unspecified) | 0.669% (inactive) | –
CCCCCc1cc(O)c2c(c1)OC(C)(C)C1CC=C(C)CC21 (stereo unspecified) | – | 5010 nM (active)

These compounds were tested on CP250 in the same assay as above. Details: P. falciparum in erythrocytes, SYBR Green DNA, 72 h; series mostly up to 28.7 µM; activity, negative = inhibition: at the top concentration.
Procedure, shortened: as §1

Structure (SMILES) | activity, negative = inhibition | Potency
C[C@H](N)Cc1ccccc1 | 2.84% (inactive) | –
C[C@]12C=CC(=O)C=C1CC[C@@H]1C2CC[C@]2(C)OC(=O)CCC12 (stereo partly specified) | 4.2% (inactive) | –
OCC(O)[C@H]1O[C@@H]2O[C@H](C(Cl)(Cl)Cl)O[C@@H]2[C@H]1O (stereo partly specified) | 4.16% (inactive) | –
CC1(C)[C@@H](C=C(Cl)Cl)[C@@H]1C(=O)OCc1c(F)c(F)cc(F)c1F | 4.7% (inactive) | –
CC1(C)S[C@@H]2[C@H](N)C(=O)N2C1C(=O)O (stereo partly specified) | 4.59% [at 12.8 µM] (inactive) | –
C=C1Nc2ccccc2C(=O)N1c1ccccc1C | 1.44% (inactive) | –
CC1OC(O[C@H]2C[C@@H](O)[C@]3(CO)[C@@H]4C(CC[C@]3(O)C2)[C@@]2(O)CC[C@H](C3=CC(=O)OC3)[C@@]2(C)C[C@H]4O)C(O)C(O)C1O (stereo partly specified) | 5.19% (inactive) | –
O=[N+]([O-])OC1CO[C@H]2C(O[N+](=O)[O-])COC12 (stereo partly specified) | 4.71% (inactive) | –
CCOC(=O)/C=C(C)/C=C/CC(C)CCCC(C)C (stereo unspecified) | 2.49% (inactive) | –
[S]=[Sb][S][Sb]=[S] | 4.7% (inactive) | –
CN1C2CCC1C(C(=O)O)C(OC(=O)c1ccccc1)C2 (stereo unspecified) | 9.38% (inactive) | –
C[C@@H]1CC[C@H]2[C@@H](C)C(=O)O[C@@H]3OC4(C)CC[C@@H]1C32OO4 (stereo partly specified) | – | 14.1 nM (active)
Cc1ccc2c(c1)[C@@H]1CN(C)CC[C@H]1N2 | -3.84% (inactive) | –
Nc1nc(O)c(-c2ccccc2)o1 | -0.0533% (inactive) | –
C=CC[N+]1(C)CCC23c4c5ccc(O)c4O[C@H]2C(=O)CC[C@@]3(O)C1C5 (stereo partly specified) | 1.66% (inactive) | –
OC[C@@H](O)[C@H]1O[C@@H]2OC(C(Cl)(Cl)Cl)O[C@H]2[C@H]1O (stereo partly specified) | 1.13% (inactive) | –
CCCCCCC(=O)O[C@H]1CC[C@H]2[C@@H]3CCC4CC(=O)C=C(C)[C@]4(C)[C@H]3CC[C@]12C (stereo partly specified) | -6.19% (inactive) | –
Cc1cc(C)cc(C(=O)OC2CC3CCC(C2)N3C)c1 (stereo unspecified) | -9.1% (inactive) | –
CCCN1CCCC2Cc3nc(N)ncc3CC21 (stereo unspecified) | 3.24% (inactive) | –
COc1ccc2c3c1O[C@H]1[C@@H](O)C=C[C@H]4C(C2)NCCC341 (stereo partly specified) | 3.94% (inactive) | –
CCCCCC(O)C1C(=O)OC(C)C(O)\C=C/C=C\C=C/C=C\C=C(\C)C(O)C(O)C(O)CC(O)CC(O)CC(O)CC(O)CC1O (stereo unspecified) | 7.66% (inactive) | –
CCCCCc1cc(O)c2c(c1)OC(C)(C)C1CC=C(C)CC21 (stereo unspecified) | – | 7080 nM (active)
